Measured values reported in PubChem BioAssay (NCI).
This is part of a sample that, as a whole, favours compounds with a hit. Of some 83,000 tested, about 20% had one in any assay.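 Testing used 96-well plates and a 48-hour single-concentration exposure. Example: -40 means 40% of the starting cells died.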 Values without a mark were called inactive. Calls of active or inactive are those of the source. The calls were made as follows: active = growth percent below 10; inactive = the rest.

Key:
Test in all cases: NCI-60 one-dose screen, 48 h (100 = growth as untreated, 0 = no growth, -100 = all killed)
Details in all cases: 10 µM unless noted
HCT-15 colon = tested on: HCT-15 colon
HT29 colon = tested on: HT29 colon
SNB-75 CNS = tested on: SNB-75 CNS
SNB-19 CNS = tested on: SNB-19 CNS
U251 CNS = tested on: U251 CNS
PC-3 prostate = tested on: PC-3 prostate
SK-MEL-5 melanoma = tested on: SK-MEL-5 melanoma
UACC-62 melanoma = tested on: UACC-62 melanoma
LOX IMVI melanoma = tested on: LOX IMVI melanoma
SK-MEL-28 melanoma = tested on: SK-MEL-28 melanoma

SMILES	growth (HCT-15 colon)	growth (HT29 colon)	growth (SNB-75 CNS)	growth (SNB-19 CNS) [%]	growth (U251 CNS)	growth (PC-3 prostate)	growth (SK-MEL-5 melanoma)	growth (UACC-62 melanoma)	growth (LOX IMVI melanoma)	growth (SK-MEL-28 melanoma)
CCOC(=O)C(=Cc1c(-c2ccccc2)[nH]c2ccccc12)C(=O)OCC	36.5%	31%	48.4%	106	52.9%	-16% (active)	41.6%	43.5%	57.3%	62.5%
CN(C)CCCn1c2c(c3cc(-c4cccc(S(N)(=O)=O)c4)ccc3c1=O)C(=O)c1ccccc1-2	61.7%	-6.96% (active)	59.1%	64.8	47.5%	67.3%	85.3%	77.3%	56.3%	113%
Cn1cc(-c2ccc3c(c2)ncn3-c2ccc(CC(=O)Nc3cc(C(C)(C)C)on3)cc2)cn1	16.1%	27.1%	-20.6% (active)	58.5	31.3%	43.5%	48.2%	35.4%	12.6%	48.5%
CC(=O)OCC1SC(OC(C)=O)C(NC(=O)/C=C/CCl)C(OC(C)=O)C1OC(C)=O (stereo not given)	100%	102%	93.8%	111	90.6%	86.8%	87.7%	98%	93.4%	112%
Nc1c(C(=O)Nc2ccccn2)sc2nc3c(cc12)CCCCCC3	20.2%	3.49% (active)	-1.5% (active)	22.3	16%	20.9%	9.47% (active)	24.8%	36.2%	51.2%
Cc1c(Cl)cccc1NC(=O)c1sc2nc3c(cc2c1N)COCC3	19.6%	5.9% (active)	19.4%	26.5	22.6%	30.3%	23.9%	31.1%	35.5%	58.6%
CCCCn1c(=O)c(/C=C/C(=O)/C=C/c2cc3ccccc3n(CCCC)c2=O)cc2ccccc21	1.62% (active)	-88.9% (active)	48.8%	16.2	-48.3% (active)	1.47% (active)	-74.5% (active)	-43.8% (active)	-80.3% (active)	-8.48% (active)
COc1ccccc1Nc1nnc(-c2ccc(Cl)cc2)o1	33.1%	16.1%	55.1%	46.4	34.4%	56.7%	37.6%	51.8%	51.7%	64%
O=C1NC(c2ccc(F)cc2)N=C2C(c3ccccc3)=NOC12 (stereo not given)	103%	98.7%	101%	103	101%	104%	105%	102%	108%	115%
CSc1nc(-c2ccc(F)cc2)c(C#N)c(N2CCOCC2)n1	98.6%	92.3%	73.8%	92.9	89.3%	89.9%	94.8%	78.9%	99.2%	101%
CN(C)C1=NCCN1	108%	88.3%	75.8%	111	96.9%	80%	103%	102%	99.2%	113%
CC1=C/C(=N\N=C2/C=C(C)CC(C)(C)C2)CC(C)(C)C1	106%	91.8%	94.9%	102	96%	94.8%	99%	93.8%	100%	116%
C1=CC2=CC=C3C=CC=C4C(c5nc6c7ccccc7c7ccccc7c6[nH]5)=CC(=C1)C2C34 (stereo not given)	90.8%	102%	102%	103	104%	78.8%	101%	61.6%	86.3%	107%
O=C(Nc1nc(-c2ccccc2)cs1)c1cc(-c2ccc(Br)cc2)nc2ccccc12	33%	39.8%	85.1%	79.2	42%	28.9%	54.8%	50.5%	42.7%	68.3%
C=CCn1c(SCC(=O)Nc2ccc(C(=O)/C=C/c3cc(OC)c(OC)c(OC)c3)cc2)nnc1-c1ccccc1	61.1%	49.1%	95.2%	86	64.4%	94.1%	77.3%	84.6%	68.7%	110%
